This is part of a sample that, as a whole, favours compounds with a hit. Of some 83,000 tested, about 20% had one in any assay.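 Each cell line was grown in a 96-well plate and treated with one concentration of compound for 48 hours. Values below 10 were considered active.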 The source made the active and inactive calls.
Tests used:
Assay in all cases: NCI-60 one-dose screen, 48 h (100 = growth as untreated, 0 = no growth, -100 = all killed)
Conditions in all cases: 10 µM unless noted
HCT-15 colon = test system: HCT-15 colon
HT29 colon = test system: HT29 colon
SNB-75 CNS = test system: SNB-75 CNS
SNB-19 CNS = test system: SNB-19 CNS
U251 CNS = test system: U251 CNS
PC-3 prostate = test system: PC-3 prostate
SK-MEL-5 melanoma = test system: SK-MEL-5 melanoma
UACC-62 melanoma = test system: UACC-62 melanoma
LOX IMVI melanoma = test system: LOX IMVI melanoma
SK-MEL-28 melanoma = test system: SK-MEL-28 melanoma

Measured: growth

C=CCNC(=O)/C(=C/c1cccc([N+](=O)[O-])c1)NC(=O)c1ccccc1
inactive: HCT-15 colon 87.5% | HT29 colon 113% | SNB-75 CNS 87.5% | SNB-19 CNS 91.2% | U251 CNS 96.8% | PC-3 prostate 94.7% | SK-MEL-5 melanoma 97.9% | UACC-62 melanoma 95.3% | LOX IMVI melanoma 93.4% | SK-MEL-28 melanoma 119%

COc1ccc2ncccc2c1Cc1c(OC)ccc2ncccc12
inactive: HCT-15 colon 57.8% | HT29 colon 30% | SNB-75 CNS 44.1% | SNB-19 CNS 82.2% | U251 CNS 57.4% | PC-3 prostate 74.6% | SK-MEL-5 melanoma 60.5% | UACC-62 melanoma 58% | LOX IMVI melanoma 68.4% | SK-MEL-28 melanoma 77.4%

COc1cc(-c2n[nH]nc2-c2ccccn2)cc(OC)c1OC
inactive: HCT-15 colon 76.8% | HT29 colon 112% | SNB-75 CNS 88.1% | SNB-19 CNS 94.8% | U251 CNS 106% | PC-3 prostate 82.1% | SK-MEL-5 melanoma 102% | UACC-62 melanoma 87.3% | LOX IMVI melanoma 98.5% | SK-MEL-28 melanoma 120%

C[C@@H]1[C@H]2[C@H](C=C3[C@@H]4CC[C@H]5Cc6nc7c(nc6C[C@]5(C)[C@H]4C[C@@H](O)[C@@]32C)C[C@@H]2CC[C@H]3C4=C[C@@H]5O[C@@]6(CC[C@](C)(CO)O6)[C@@H](C)[C@@]5(O)[C@@]4(C)[C@H](O)C[C@@H]3[C@@]2(C)C7)O[C@]12CCC(C)(C)O2
inactive: HCT-15 colon 11.2% | SNB-19 CNS 25.1% | SK-MEL-28 melanoma 40.8%
active: HT29 colon -14.6% | SNB-75 CNS -9.04% | U251 CNS 7.53% | PC-3 prostate -32% | SK-MEL-5 melanoma 0.934% | UACC-62 melanoma -0.259% | LOX IMVI melanoma 3.2%

O=C1C=CC(=O)N1c1ccccn1
inactive: HCT-15 colon 97.7% | HT29 colon 115% | SNB-75 CNS 89.3% | SNB-19 CNS 96.6% | U251 CNS 110% | PC-3 prostate 99.4% | SK-MEL-5 melanoma 111% | UACC-62 melanoma 95% | LOX IMVI melanoma 93.6% | SK-MEL-28 melanoma 115%

N#Cc1c(-c2ccc(F)cc2)n2c(nc1=O)SC(=O)C2=O
inactive: HCT-15 colon 106% | HT29 colon 105% | SNB-75 CNS 83.8% | SNB-19 CNS 103% | U251 CNS 92.2% | PC-3 prostate 92.1% | SK-MEL-5 melanoma 96.5% | UACC-62 melanoma 80.2% | LOX IMVI melanoma 87.3% | SK-MEL-28 melanoma 102%

O=c1[nH]c(N2CCC(Cc3ccccc3)CC2)nc2sc3c(c12)CCCC3
inactive: HCT-15 colon 101% | HT29 colon 83.8% | SNB-75 CNS 89.4% | SNB-19 CNS 106% | U251 CNS 91.7% | PC-3 prostate 72.7% | SK-MEL-5 melanoma 102% | UACC-62 melanoma 98.1% | LOX IMVI melanoma 97.4% | SK-MEL-28 melanoma 115%

c1ccc(N2c3nc4ccccc4cc3Sc3cc4ccccc4nc32)nc1
inactive: HCT-15 colon 95.6% | HT29 colon 104% | SNB-75 CNS 109% | SNB-19 CNS 97.8% | U251 CNS 85.7% | PC-3 prostate 72.5% | SK-MEL-5 melanoma 91.3% | UACC-62 melanoma 78.4% | LOX IMVI melanoma 84.1% | SK-MEL-28 melanoma 115%

COc1cc(NC(=O)NCc2ccco2)ccc1-c1ccc(NC(=O)NCc2ccco2)cc1OC
inactive: HCT-15 colon 48.7% | HT29 colon 33.7% | SNB-75 CNS 65.3% | SNB-19 CNS 72.9% | U251 CNS 12.4% | PC-3 prostate 33.6% | SK-MEL-5 melanoma 30.6% | UACC-62 melanoma 45.3% | LOX IMVI melanoma 45.4% | SK-MEL-28 melanoma 79.8%

COc1cc(/C=N/OC(=O)Nc2ccccc2)cc(OC)c1OC
inactive: HCT-15 colon 112% | HT29 colon 104% | SNB-75 CNS 85.2% | SNB-19 CNS 105% | U251 CNS 107% | PC-3 prostate 91.1% | SK-MEL-5 melanoma 102% | UACC-62 melanoma 90.5% | LOX IMVI melanoma 90.6% | SK-MEL-28 melanoma 104%

COc1ccc2cc(-c3nc4ccccc4[nH]3)c(=O)oc2c1
inactive: HCT-15 colon 94.2% | HT29 colon 114% | SNB-75 CNS 126% | SNB-19 CNS 98.3% | U251 CNS 93.5% | PC-3 prostate 87.5% | SK-MEL-5 melanoma 94.8% | UACC-62 melanoma 83.6% | LOX IMVI melanoma 80.4% | SK-MEL-28 melanoma 103%

Cc1n(Cc2ccc3ccccc3c2)cc[n+]1Cc1ccc2ccccc2c1
inactive: HCT-15 colon 85.3% | PC-3 prostate 14.1%
active: HT29 colon 1.25% | SNB-75 CNS 1.07% | SNB-19 CNS 2.02% | U251 CNS 8.17% | SK-MEL-5 melanoma -92% | UACC-62 melanoma -40.3% | LOX IMVI melanoma -75% | SK-MEL-28 melanoma -11.6%

O=C1c2cccc(NCCN=Cc3ccccc3O)c2C(=O)c2c(NCCN=Cc3ccccc3O)cccc21
inactive: HCT-15 colon 38.7% | SNB-75 CNS 29.3% | SNB-19 CNS 14.3% | PC-3 prostate 10.2% | SK-MEL-5 melanoma 52.7% | UACC-62 melanoma 81.5% | SK-MEL-28 melanoma 50.2%
active: HT29 colon -4.87% | U251 CNS 7.41% | LOX IMVI melanoma -3.1%

CCSc1nc(-c2ccc(F)cc2)c(C#N)c(=O)[nH]1
inactive: HCT-15 colon 104% | HT29 colon 106% | SNB-75 CNS 93.5% | SNB-19 CNS 107% | U251 CNS 107% | PC-3 prostate 127% | SK-MEL-5 melanoma 101% | UACC-62 melanoma 97.5% | LOX IMVI melanoma 95.4% | SK-MEL-28 melanoma 108%

O=C(/C=C/c1ccc([N+](=O)[O-])cc1)c1ccc2c3c(cccc13)CC2
inactive: HCT-15 colon 59.5% | HT29 colon 77.2% | SNB-75 CNS 89% | SNB-19 CNS 82.6% | U251 CNS 13.7% | PC-3 prostate 52.9% | SK-MEL-5 melanoma 97.8% | UACC-62 melanoma 80.2% | LOX IMVI melanoma 67.6% | SK-MEL-28 melanoma 63.9%

CN1C(=O)C(C2=NN(C=O)C(c3ccc(F)cc3)C2)C(=O)N(C)C1=O (stereo not given)
inactive: HCT-15 colon 101% | HT29 colon 91.7% | SNB-75 CNS 93.5% | SNB-19 CNS 92.4% | U251 CNS 92.3% | PC-3 prostate 78.7% | SK-MEL-5 melanoma 102% | UACC-62 melanoma 100% | LOX IMVI melanoma 90.4% | SK-MEL-28 melanoma 111%

CCOC(=O)CCN(c1c(Cl)ssc1=O)C(C)C
inactive: HCT-15 colon 113% | HT29 colon 102% | SNB-75 CNS 97.8% | SNB-19 CNS 109% | U251 CNS 101% | PC-3 prostate 101% | SK-MEL-5 melanoma 97.7% | UACC-62 melanoma 97.8% | LOX IMVI melanoma 94.4% | SK-MEL-28 melanoma 93.4%

COc1cc(/C=C\C(C)=N\Nc2ccccc2)ccc1O
inactive: HCT-15 colon 75.4% | HT29 colon 108% | SNB-75 CNS 98.7% | SNB-19 CNS 103% | U251 CNS 90.5% | PC-3 prostate 67.2% | SK-MEL-5 melanoma 95% | UACC-62 melanoma 69.8% | LOX IMVI melanoma 73.1% | SK-MEL-28 melanoma 120%

CCSc1nc(-c2ccco2)n2nc(-c3ccco3)cc2n1
inactive: HCT-15 colon 78.1% | HT29 colon 99.4% | SNB-75 CNS 83.2% | SNB-19 CNS 113% | U251 CNS 96.8% | PC-3 prostate 95.7% | SK-MEL-5 melanoma 78.3% | UACC-62 melanoma 89.8% | LOX IMVI melanoma 88.3% | SK-MEL-28 melanoma 120%

COc1ccc(C(=O)/C=C/c2cccc(Nc3ccnc4cc(Cl)ccc34)c2)cc1
active: HT29 colon 1.05% | SNB-75 CNS -1.22% | U251 CNS 8.83% | SK-MEL-5 melanoma 7.89% | LOX IMVI melanoma 6.49%
inactive: HCT-15 colon 30.6% | SNB-19 CNS 51.3% | PC-3 prostate 33.7% | UACC-62 melanoma 27.8% | SK-MEL-28 melanoma 44.6%

C[C@]12CCC(=O)C=C1CC[C@H]1[C@@H]3C[C@@H](O)[C@](O)(C(=O)CO)[C@@]3(C)C[C@H](O)[C@@]12F
inactive: HCT-15 colon 102% | HT29 colon 103% | SNB-75 CNS 108% | SNB-19 CNS 99.9% | U251 CNS 109% | PC-3 prostate 95.3% | SK-MEL-5 melanoma 101% | UACC-62 melanoma 98% | LOX IMVI melanoma 96% | SK-MEL-28 melanoma 107%

BrC1CC(Br)c2c1c1c(c3c2C(Br)CC3Br)C(Br)CC1Br (stereo not given)
inactive: HCT-15 colon 97.6% | HT29 colon 86.7% | SNB-75 CNS 68.6% | SNB-19 CNS 98.7% | U251 CNS 88.7% | PC-3 prostate 81.5% | SK-MEL-5 melanoma 99.8% | UACC-62 melanoma 82.4% | LOX IMVI melanoma 73.7% | SK-MEL-28 melanoma 119%

COc1cnc2c(c1)C(=O)c1c-2n(CCCN2CCCC2)c(=O)c2cc(F)ccc12
active: HCT-15 colon -18.9% | HT29 colon -31.2% | SNB-75 CNS -18.9% | U251 CNS -19% | PC-3 prostate 9.68% | SK-MEL-5 melanoma -95.9% | UACC-62 melanoma -27.8% | LOX IMVI melanoma -69.7%
inactive: SNB-19 CNS 19.7% | SK-MEL-28 melanoma 27.4%

CC[n+]1c(/C=C/c2ccc(N3CCCC3)cc2)cccc1/C=C/c1ccc(N2CCCC2)cc1
active: HCT-15 colon -85.7% | HT29 colon -82.9% | SNB-75 CNS -92.7% | SNB-19 CNS -93.9% | U251 CNS -89.6% | PC-3 prostate -76.8% | SK-MEL-5 melanoma -87.6% | UACC-62 melanoma -86% | LOX IMVI melanoma -76.5% | SK-MEL-28 melanoma -93.6%

COc1ccc2c(c1)C(=Nc1cc(OC)c(OC)c(OC)c1)C(=O)N2
inactive: HCT-15 colon 100% | HT29 colon 115% | SNB-75 CNS 104% | SNB-19 CNS 113% | U251 CNS 93% | PC-3 prostate 77.5% | SK-MEL-5 melanoma 114% | UACC-62 melanoma 88.8% | LOX IMVI melanoma 81.6% | SK-MEL-28 melanoma 90.2%

O=C(COc1ccc(/C=C2\Oc3ccc4ccccc4c3C2=O)cc1)c1ccc(Cl)cc1
inactive: HCT-15 colon 92% | HT29 colon 87.2% | SNB-75 CNS 83% | SNB-19 CNS 98.3% | U251 CNS 94.7% | PC-3 prostate 93.8% | SK-MEL-5 melanoma 92.6% | UACC-62 melanoma 94.3% | LOX IMVI melanoma 53.7% | SK-MEL-28 melanoma 112%

From PubChem BioAssay (NCI)
